Cycloheximide cs – affects cycloheximide protein synthesis inhibition readout, counter-screen; cell reporter, cycloheximide protein synthesis inhibition counterscreen; 300,000 tested, 12% active; max response, %; in the data active means max response mostly above about 13%, no sharp cut-off; inactive means mostly below about 14%; further: read at 38.3 µM for the half of the compounds with a filed dose; 0% is about no effect
Shiga toxin inh – Shiga toxin inhibition. Vero cells, Shiga toxin protein synthesis inhibition reporter. inhibition, % at 38.7 µM. 290,000 tested, 9.2% active; in the data active means inhibition mostly above about 28%, no sharp cut-off; inactive means mostly below about 43%; further: 0% is about no effect
Sm TGR block – S. mansoni TGR enzyme inhibition; purified TGR, DTNB reduction, TNB absorbance 405 nm; Potency, µM (titrated, usually from 114 µM), for the others: at the highest dose activity change, negative = inhibition, actives largely listed as inhibitors; 360,000 tested, 3% active; AID 485364; active means well fitted inhibition curve with a large enough effect; inconclusive means small, poorly fitted or top-dose-only effect; inactive means no such curve, though single readings can be large or run the other way; further: potency means the concentration at half of the fitted maximal effect; on the % scale 0 is the no-effect control and ±100 the full control effect; nearly all actives have a fitted effect of over 60% in size
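First, TGR (20 nM dispensed) and NADPH were mixed with compound. Second, a 15 min room-temperature incubation followed. Third, further NADPH and then DTNB were added to start the reaction. Finally, TNB absorbance was monitored kinetically.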
FMDV antiviral – foot and mouth disease virus antiviral activity | AID 1159524 | 410,000 tested, 1.2% active | Potency, µM (doses to about 57.9 µM), inactives show at the highest dose activity change, negative = inhibition, usual class: inhibitors | FMDV antiviral cell-based qHTS; calls by dose curve; tested in HEK293T cells; further: read-out not given here; potency means the concentration at half of the fitted maximal effect; on the % scale 0 is the no-effect control and ±100 the full control effect; nearly all actives have a fitted effect of over 45% in size
Numbers without * were called inactive; [ ] = remark or other dose. Compounds with a hit are over-represented: about 12% of the library has one in this group of screens.

How did Clc1ccc(-c2nc3ccccn3c2CN2CCOCC2)cc1 do in these assays?
Cycloheximide cs: 21*; Shiga toxin inh: 25*; Sm TGR block: 2%; FMDV antiviral: 10%

What do the screens show for `COc1ccc2c(c1)c1c(c(=O)n(-c3ccc(C)cc3)c(=O)n1CC(=O)N1CCCC1)n2C`?
Sm TGR block: 3%; FMDV antiviral: -5%

What do the screens show for `CCc1ccc(-n2nc(CO)c(C(=O)NCCCCc3ccccc3)n2)cc1`?
Sm TGR block: -3%; FMDV antiviral: 5%

What do the screens show for `COc1ccc(CCNC(=O)Cc2c(C)c3cc4c(C(C)(C)C)coc4c(C)c3oc2=O)cc1OC`?
Sm TGR block: -4%; FMDV antiviral: inconclusive

Results for Cc1occc1C(=O)Nc1ccccc1C(=O)O ?
Cycloheximide cs: 20*; Shiga toxin inh: 48; Sm TGR block: 0%; FMDV antiviral: 10%

Results for Cn1c(N/N=C/c2c[nH]c3ccccc23)nc2ccccc21 ?
Cycloheximide cs: 45*; Shiga toxin inh: 167*; Sm TGR block: 22%; FMDV antiviral: 26%

How did Cc1cccc2nc(-c3ccco3)c(Nc3ccc4c(c3)OCO4)n12 do in these assays?
Cycloheximide cs: 31*; Shiga toxin inh: 24; Sm TGR block: inconclusive; FMDV antiviral: -16%

How did COc1ccc(OC)c(CNC(=O)C2CCN(S(=O)(=O)c3ccc4[nH]c(=O)oc4c3)CC2)c1 do in these assays?
Sm TGR block: -1%; FMDV antiviral: -8%

How did NC(=O)C1CCN(S(=O)(=O)c2ccc(N3CCCCS3(=O)=O)cc2)CC1 do in these assays?
Sm TGR block: -24%; FMDV antiviral: -2%

How did Fc1ccc(Nc2nc(-c3cccnc3)cs2)cc1 do in these assays?
Cycloheximide cs: 48*; Shiga toxin inh: 146*; Sm TGR block: 0%[57.1 µM]; FMDV antiviral: 15%

How did CCOC(=O)CC(=O)COc1nc2cc3c(nc2o1)CCCC3 do in these assays?
Cycloheximide cs: 27*; Shiga toxin inh: 91*; Sm TGR block: -5%; FMDV antiviral: 50%

What do the screens show for `Cn1c(=O)[nH]c(=O)c2c1nc(N1CCCCC1)n2C/C=N/Nc1ccc(C(=O)O)cc1`?
Cycloheximide cs: 62*; Shiga toxin inh: 46; Sm TGR block: -25%; FMDV antiviral: inconclusive

Results for COc1ccc(N2CCN(Cc3nc4c(c(=O)[nH]c(=O)n4C)n3Cc3ccccc3F)CC2)cc1 ?
Sm TGR block: 0%; FMDV antiviral: -15%

How did CCCC#Cc1ccc2c(c1)COc1c3ccccc3nn1-2 do in these assays?
Sm TGR block: -10%; FMDV antiviral: 20%

What do the screens show for `CC1CCCCN1C(=O)CSCC(=O)Nc1nc(-c2cccs2)cs1` (centres undefined)?
Cycloheximide cs: 24*; Shiga toxin inh: 37*; Sm TGR block: 5%; FMDV antiviral: 0%

What do the screens show for `COC(=O)c1ccc(NC(=S)NNC(=O)c2ccccc2)cc1`?
Cycloheximide cs: 26*; Shiga toxin inh: 42; Sm TGR block: 8%; FMDV antiviral: 21%

How did COc1cccc(-c2ncn(CCc3ccccc3OC)c2C(C)C)c1 do in these assays?
FMDV antiviral: 32µM*

How did CCc1cccc(C)c1NC(=O)C1CCN(c2nnc(C)c3c(C)n(-c4ccccc4)nc23)CC1 do in these assays?
Sm TGR block: 0%; FMDV antiviral: -10%

Results for CC(C)NC(=O)CC(=O)N/N=C/c1cccs1 ?
Cycloheximide cs: -3; Shiga toxin inh: -9; Sm TGR block: -4%; FMDV antiviral: -6%

What do the screens show for `CC(C)(Cl)C1Cc2cc3ccc(=O)oc3cc2O1` (centres undefined)?
Cycloheximide cs: 31*; Shiga toxin inh: 47*; Sm TGR block: -10%

How did CCN(c1cccc(C)c1)S(=O)(=O)c1ccc2[nH]cc(C(=O)NCCCOC)c(=O)c2c1 do in these assays?
Sm TGR block: 2%; FMDV antiviral: 0%

How did CC(=O)c1ccc(NC(=O)C2CCN(S(=O)(=O)c3ccc4c(c3)CCCN4C(=O)C3CCC3)CC2)cc1 do in these assays?
Sm TGR block: 5%; FMDV antiviral: inconclusive

Results for Cc1ccc(Cl)cc1N(C)C(=O)c1noc2c1CCCCC2 ?
Sm TGR block: 7%; FMDV antiviral: -5%

What do the screens show for `O=C(Nc1ccc(Cc2ccncc2)cc1)c1ccc(S(=O)(=O)N2CCCC2)cc1`?
Cycloheximide cs: -2; Shiga toxin inh: -2; Sm TGR block: 5%; FMDV antiviral: 16µM*

Results for COc1cccc(NC(=O)C2CCN(C(=O)N3CC(C)Oc4ccccc43)CC2)c1 (centres undefined) ?
Sm TGR block: -3%; FMDV antiviral: 0%

How did COc1ccc(OC)c(/C=C/C(=O)c2ccc(Cl)cc2)c1 do in these assays?
Cycloheximide cs: 13; Shiga toxin inh: 23; Sm TGR block: 0%; FMDV antiviral: 22µM*

What do the screens show for `Clc1ccc(-c2csc(Nc3cccnc3)n2)cc1`?
Cycloheximide cs: 12; Shiga toxin inh: 34; Sm TGR block: 0%; FMDV antiviral: 10%

What do the screens show for `CCc1c(C)c2ccc(O)c(CN3CCN(c4ccccc4)CC3)c2oc1=O`?
Sm TGR block: -4%; FMDV antiviral: inconclusive

How did CSc1ccc(/C=N/N2CCN(C)CC2)cc1 do in these assays?
Cycloheximide cs: 29*; Shiga toxin inh: 72; Sm TGR block: -1%; FMDV antiviral: 8%

What do the screens show for `O=C(OCc1ccc(Cl)c(Cl)c1)c1cccnc1Cl`?
Cycloheximide cs: 23*; Shiga toxin inh: 25; Sm TGR block: 3%; FMDV antiviral: -3%

Results for CC(=O)c1ccc(NC(=O)C2(c3ccccc3)CC2(Cl)Cl)cc1 (centres undefined) ?
Cycloheximide cs: 40*; Shiga toxin inh: 88*; Sm TGR block: 6%; FMDV antiviral: 11%

Results for CC(=O)c1ccc(F)c(-c2cc(C)cc3c2OC(CNC(=O)c2ccnn2C)C3)c1 (centres undefined) ?
FMDV antiviral: -10%

What do the screens show for `O=C(NCc1ccccc1C(F)(F)F)C12CN(Cc3ccccc3)CC1C(c1ccc([N+](=O)[O-])cc1)=NO2` (centres undefined)?
Cycloheximide cs: 18*; Shiga toxin inh: 41; Sm TGR block: -1%; FMDV antiviral: 28%

How did CCOC(=O)c1c(C)[nH]c(O)c1C=Nc1ccccc1 do in these assays?
Cycloheximide cs: -2; Shiga toxin inh: -8; Sm TGR block: -1%; FMDV antiviral: 33%

How did CCCCC(=O)N1CCN(c2nc3ccc(OCC)cc3s2)CC1 do in these assays?
Cycloheximide cs: 13; Shiga toxin inh: -2; Sm TGR block: 4%; FMDV antiviral: -10%

Results for COc1ccc(-c2nnc(NC(=O)C3CCCO3)s2)cc1 (centres undefined) ?
Cycloheximide cs: 38*; Shiga toxin inh: 130*; Sm TGR block: 1%; FMDV antiviral: 45%

How did CC(=O)c1ccc(NC(=O)CSc2nccn2Cc2ccc3c(c2)OCO3)cc1 do in these assays?
Sm TGR block: 1%; FMDV antiviral: inconclusive

How did O=C(NCc1ccccc1F)C1CCCN(C(=O)N2CCOc3ccccc32)C1 (centres undefined) do in these assays?
Sm TGR block: 7%; FMDV antiviral: 0%

How did COc1ccc(OCCC(=O)OCC(=O)NCc2ccco2)cc1 do in these assays?
Cycloheximide cs: 9; Shiga toxin inh: 43; Sm TGR block: 50µM*; FMDV antiviral: 1%
